For part of these data: Results with a measured potency or affinity are listed apart. Active and inactive are the calls of the source.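 The calls were made as follows, unless noted: active = fluorescence ratio normalized to control raised more than 50% in primary screen plus both repeat runs; inactive = the rest.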

From PubChem BioAssay come the findings set out here.

The test system of assay [1] is TRPC4 beta (transient receptor potential cation channel C4), mouse. Briefly: activators of mouse TRPC4 channel, confirmation, cell-based, Fluo4 calcium, HEK293 TRPC4beta/mu-opioid, duplicates, 10 µM (AID 2426). The conditions noted are these: Fluo4 calcium fluorescence, at 10 µM; active compounds read high.
The test system of assay [2] is transient receptor potential cation channel C4 beta (TRPC4), mouse. Put plainly: activators of mouse TRPC4 channel, confirmation, cell-based, second round, Fluo4, HEK293 TRPC4beta/mu-opioid, 1 µM (AID 2461;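 active = primary screen active and over 50% activation in each of two duplicate runs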). Conditions: Fluo4 calcium fluorescence, at 1 µM; active compounds read high.
The test system of assay [3] is TRPC4 (transient receptor potential cation channel C4 beta), mouse. Briefly: positive allosteric modulators of mouse TRPC4, confirmation, cell-based, second round, Fluo-4, HEK293 TRPC4beta/mu-opioid, 1 µM (AID 2554;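 active = primary screen hit whose fluorescence ratio, in both repeats, exceeds the weak agonist control mean by 3 SD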). The conditions noted are these: DAMGO EC20, Fluo-4 calcium flux, at 1 µM; active compounds read high. (Calcium assays in cells follow changes in intracellular calcium, usually with a dye or a luminescent sensor.)

Assay [4] deals with TRPC4 beta (transient receptor potential cation channel C4), mouse. Put plainly: positive allosteric modulators of mouse TRPC4, confirmation, cell-based, Fluo-4, HEK293 TRPC4beta/mu-opioid (AID 2555;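 active = primary screen hit whose calcium fluorescence ratio, in both repeats, exceeds the weak agonist control mean by 3 SD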). The conditions noted are these: DAMGO EC20, Fluo-4 calcium flux, at 10 µM; active compounds read high.
For assay [5], the target named is Short transient receptor potential channel 4 (Mus musculus) (UniProt Q9QUQ5). Briefly: inhibitors of mouse TRPC4 channel, confirmation, cell-based, Fluo4, HEK293 TRPC4beta/mu-opioid (AID 2636;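 active = calcium signal cut by more than 3 SD below the full-agonist control yet still positive, in both repeats and the earlier primary screen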). The conditions noted are these: DAMGO, Fluo4 calcium flux, at 10 µM; active compounds read high.
Short transient receptor potential channel 4 (Mus musculus), sequence (Q9QUQ5 whole entry, looked up): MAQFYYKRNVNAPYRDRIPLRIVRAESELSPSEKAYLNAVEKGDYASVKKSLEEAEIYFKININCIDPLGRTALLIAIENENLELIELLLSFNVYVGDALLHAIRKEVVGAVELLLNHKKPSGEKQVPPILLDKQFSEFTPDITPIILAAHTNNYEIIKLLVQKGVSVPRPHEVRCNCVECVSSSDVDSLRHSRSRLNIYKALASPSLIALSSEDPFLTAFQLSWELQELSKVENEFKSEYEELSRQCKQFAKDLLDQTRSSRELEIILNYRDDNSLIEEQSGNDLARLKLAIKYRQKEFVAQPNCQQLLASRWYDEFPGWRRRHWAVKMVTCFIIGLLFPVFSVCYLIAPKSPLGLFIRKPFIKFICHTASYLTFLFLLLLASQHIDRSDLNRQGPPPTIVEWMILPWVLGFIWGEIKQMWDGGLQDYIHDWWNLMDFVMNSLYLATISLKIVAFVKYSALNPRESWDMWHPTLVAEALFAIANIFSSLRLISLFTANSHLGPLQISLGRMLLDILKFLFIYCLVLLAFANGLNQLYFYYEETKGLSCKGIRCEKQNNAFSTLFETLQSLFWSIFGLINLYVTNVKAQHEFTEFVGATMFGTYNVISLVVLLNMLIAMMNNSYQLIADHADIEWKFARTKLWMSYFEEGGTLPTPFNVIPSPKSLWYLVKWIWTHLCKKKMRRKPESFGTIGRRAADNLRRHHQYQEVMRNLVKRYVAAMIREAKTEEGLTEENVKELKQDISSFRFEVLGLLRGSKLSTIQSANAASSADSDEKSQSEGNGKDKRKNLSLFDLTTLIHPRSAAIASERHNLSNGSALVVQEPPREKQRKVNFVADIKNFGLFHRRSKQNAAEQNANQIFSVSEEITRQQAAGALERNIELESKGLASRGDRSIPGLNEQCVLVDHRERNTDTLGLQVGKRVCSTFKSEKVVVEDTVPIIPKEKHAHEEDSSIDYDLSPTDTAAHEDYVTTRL
The target is the same in assay [6]. Put plainly: inhibitors of mouse TRPC4 channel, confirmation, cell-based, second round, Fluo4, HEK293 TRPC4beta/mu-opioid, 1 µM (AID 2637;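 active = calcium signal ratio cut to more than 3 SD under the fully stimulated control mean yet still positive, in both repeats and the primary screen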). Conditions: Fluo4 calcium flux, DAMGO, at 1 µM; active compounds read high.
For assay [7] the target is unchanged. Briefly: mouse TRPC4 channel activators, dose response, cell-based, HEK293 TRPC4/mu-opioid, Fluo-4 calcium (AID 434937;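 active = primary screen activator hit with a dose response curve and TRPC4 channel activation at any tested dose; inactive = no activation, no dose response, or not a primary hit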).
Assay [8] has the same target. Put plainly: TRPC4 positive allosteric modulators, dose response, cell-based, HEK293 TRPC4/mu-opioid, Fluo-4 calcium, EC20 DAMGO (AID 434941;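 active = earlier screen potentiator hit that boosts the TRPC4 ion channel at some dose, with a dose response; inactive = no potentiation, no dose response, or not a prior hit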;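 also: calcium entry triggered by an EC20 dose of DAMGO at the co-expressed mu-opioid receptor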).
Assay [9] shares this target. Put plainly: mouse TRPC4 channel inhibitors, dose response, cell-based, HEK293 TRPC4/mu-opioid, Fluo-4 calcium (AID 434942;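 active = primary screen inhibitor hit that blocks the TRPC4 channel at some tested dose, yielding a dose curve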).
The target in assay [10] is Short transient receptor potential channel 6 (Mus musculus) (UniProt Q61143). Briefly: inhibition of mouse TRPC6 channel, confirmation, selectivity assay for TRPC4 inhibitor project, cell-based, HEK293, membrane potential dye, duplicate (AID 434948;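 active = active in primary screen and both duplicates, each dropping signal beyond three positive-control SD with fluorescence still positive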). Conditions: HEK293 TRPC6, membrane potential dye fluorescence, at 10 µM, stimulated with maximal-effect acetylcholine; active compounds read high.
Short transient receptor potential channel 6 (Mus musculus), sequence (Q61143 whole entry, looked up): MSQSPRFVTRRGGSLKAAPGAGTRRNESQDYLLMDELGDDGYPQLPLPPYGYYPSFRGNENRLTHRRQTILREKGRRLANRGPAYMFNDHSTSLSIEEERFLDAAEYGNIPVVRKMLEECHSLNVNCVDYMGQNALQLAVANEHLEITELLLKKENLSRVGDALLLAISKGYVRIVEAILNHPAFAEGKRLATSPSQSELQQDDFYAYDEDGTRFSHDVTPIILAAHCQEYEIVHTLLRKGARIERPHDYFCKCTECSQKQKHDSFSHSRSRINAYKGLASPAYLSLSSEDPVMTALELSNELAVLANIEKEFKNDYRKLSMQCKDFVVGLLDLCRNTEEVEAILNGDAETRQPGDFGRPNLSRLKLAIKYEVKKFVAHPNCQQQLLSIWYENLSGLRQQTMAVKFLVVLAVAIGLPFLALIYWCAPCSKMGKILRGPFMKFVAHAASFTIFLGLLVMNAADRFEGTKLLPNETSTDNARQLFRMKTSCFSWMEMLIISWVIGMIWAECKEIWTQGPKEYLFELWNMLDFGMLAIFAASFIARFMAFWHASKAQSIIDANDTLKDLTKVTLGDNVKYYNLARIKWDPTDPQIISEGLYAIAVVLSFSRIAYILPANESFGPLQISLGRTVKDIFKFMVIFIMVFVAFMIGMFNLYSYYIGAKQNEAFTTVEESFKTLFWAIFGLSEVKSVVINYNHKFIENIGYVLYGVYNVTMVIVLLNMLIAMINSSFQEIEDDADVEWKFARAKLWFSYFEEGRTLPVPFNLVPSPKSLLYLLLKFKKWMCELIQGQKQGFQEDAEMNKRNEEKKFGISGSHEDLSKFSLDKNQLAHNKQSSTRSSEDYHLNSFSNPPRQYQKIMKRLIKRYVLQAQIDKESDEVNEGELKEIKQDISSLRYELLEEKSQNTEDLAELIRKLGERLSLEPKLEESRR

The target is the same in assay [11]. Briefly: activation of mouse TRPC6 channel, confirmation, selectivity assay for TRPC4 activator project, cell-based, HEK293, membrane potential dye, duplicate (AID 434950;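 active = membrane potential signal rise above negative control mean plus 3 SD in both duplicates, also active in the earlier TRPC4 screen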;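 as to activation: 0% = buffer only wells and 100% = acetylcholine maximal-effect wells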). Conditions: HEK293 TRPC6, membrane potential fluorescence, at 10 µM; active compounds read high.
For assay [12] the target is unchanged. Put plainly: TRPC6 potentiation by TRPC4 potentiator hits, confirmation, selectivity assay for TRPC4 potentiator project, HEK293 cells, membrane potential dye, duplicate (AID 434952;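 active = compound raising the membrane signal above positive-control mean plus 3 SD in both repeats, and a primary screen hit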). The conditions noted are these: HEK293 TRPC6, membrane potential dye fluorescence, at 10 µM, maximal acetylcholine added after compound; active compounds read high.
Assay [13] deals with Short transient receptor potential channel 4 (Mus musculus) (UniProt Q9QUQ5). Briefly: calcium flux activators in TRPC4/5HT1a cells, counter-screen for TRPC4 activator project, cell-based, second counter screen, HEK293 TRPC4/5HT1a, Fluo-4 (AID 434977;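 active = calcium signal rise above buffer-control mean plus 5 SD in both duplicates, and also a hit in the primary screen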). The conditions noted are these: Fluo-4 calcium flux, at 10 µM; active compounds read high.
Assay [14] in a line: calcium flux inhibitors in TRPC4/5HT1a cells, confirmation, counter-screen for TRPC4 inhibitor project, cell-based, second counter screen, HEK293 TRPC4/5HT1a, Fluo-4 (AID 434978;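 active = primary screen active whose calcium signal fell more than 3 SD beyond the full-serotonin control mean in both duplicate plates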;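 also: serotonin given first at submaximal then at maximal dose after compound preincubation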). The conditions noted are these: Fluo-4 calcium flux, at 10 µM, serotonin added to trigger calcium flux; active compounds read high.
The subject of assay [15] is TRPC4 (mouse), co-expressed with 5HT1a in HEK293. Put plainly: calcium flux potentiators in TRPC4/5HT1a cells, confirmation, counter-screen for TRPC4 potentiator project, cell-based, second counter screen, HEK293 TRPC4/5HT1a, Fluo-4 (AID 434979;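 active = signal rise over 3 SD above mean of control wells given weak agonist, in both repeats and first screen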). The conditions noted are these: Fluo-4 calcium flux, at 10 µM, serotonin added at its EC20 dose; active compounds read high.
A short description of assay [16]: calcium flux activation in mu-opioid HEK293 cells, confirmation, counter-screen for TRPC4 activator project, cell-based, HEK293 mu-opioid receptor line (AID 449723;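 active = hit in primary screen, with calcium signal over 5 SD above buffer well mean in both duplicates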;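 also: counter screen cells carry the mu-opioid receptor alone and lack TRPC4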). The conditions noted are these: Fluo-4 calcium fluorescence, at 10 µM; active compounds read high.
The nature of assay [17]: calcium flux enhancement in mu-opioid HEK293 cells, confirmation, counter-screen for TRPC4 allosteric potentiator project, cell-based, HEK293 mu-opioid receptor line (AID 449724;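 active = calcium signal rise more than 3 SD above the low-dose agonist control mean, in both duplicate plates and the primary screen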;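 also: HEK293 cells carrying mu-opioid receptor only with no TRPC4 channel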). The conditions noted are these: Fluo-4 calcium flux, at 10 µM, compound added before EC20 DAMGO stimulus; active compounds read high.

Turning to `COC(=O)CC(NC(=S)NC(=O)c1ccccc1)c1ccc(Br)cc1` (stereo not given), the result in assay [1], in assay [2], in assay [3], in [5], in [6] and in assay [7] was inactive. Moreover, the outcome in [8], in [9], in [10], in assay [11], in [12] and in [13] was inactive. In addition, the result in [14], in assay [16] and in assay [17] was inactive. In addition, the values for the potentiation in [4] and in assay [15] were 35% (active) and 12.5% (active), respectively.

Regarding `Cc1ccc(-c2ccc3c(c2)S(=O)(=O)c2ccccc2C3=O)cc1`, the outcome in assay [1], in assay [2], in assay [3], in assay [4], in [5] and in assay [6] was inactive. The result in assay [7], in assay [8], in [9], in assay [10], in assay [11] and in [12] was inactive. The result in assay [13], in assay [14], in [15], in assay [16] and in [17] was inactive.

`COC(=O)c1cc(N2CCN(C)CC2)nc2ccccc12`: the outcome in [1], in assay [2], in [3], in assay [4], in [5] and in assay [6] was inactive. Besides, the result in [7], in assay [8], in assay [9], in assay [10], in assay [11] and in assay [12] was inactive. The result in assay [13], in assay [14], in [15], in assay [16] and in assay [17] was inactive.

Consider `CN1CCN(NC(=O)c2cccc(Br)c2)CC1`, for which the outcome in assay [1], in [2], in assay [5], in assay [6], in [7] and in [8] was inactive. In addition, the outcome in assay [9], in assay [10], in assay [11], in assay [12], in assay [13] and in assay [14] was inactive. For the same compound, the outcome in [16] and in [17] was inactive. The potentiation was 8% (active) in assay [3], 18% (active) in assay [4] and 21.8% (active) in assay [15].

As for `NCCc1nnc(SCc2ccccc2)o1`, the result in assay [1], in assay [2], in [3], in [4], in assay [5] and in assay [6] was inactive. Moreover, the result in assay [7], in assay [8], in assay [9], in [10], in [11] and in assay [12] was inactive. Further, the result in assay [13], in [14], in [15], in [16] and in assay [17] was inactive.

With `OC1(c2ccc(Cl)cc2)CN(c2ccccc2)C2=[N+]1CCS2` (stereo not given), the outcome in assay [1], in [2], in [3], in assay [4], in assay [5] and in assay [6] was inactive. In addition, the outcome in assay [7], in assay [8], in [9], in assay [10], in assay [12] and in assay [13] was inactive. The result in assay [14], in assay [15], in [16] and in assay [17] was inactive. Moreover, the activation in assay [11] was 38% (active).

As to `Cn1c(N2CCC(C(N)=O)CC2)nc2c1c(=O)n(Cc1ccc(Br)cc1)c(=O)n2C`, the result in assay [1], in [2], in assay [3], in assay [4], in assay [5] and in [6] was inactive. Further, the result in assay [7], in assay [8], in assay [9], in assay [10], in assay [11] and in assay [12] was inactive. Moreover, the outcome in assay [13], in assay [14], in assay [15], in assay [16] and in assay [17] was inactive.

Turning to `CN1CCN(c2ccc(S(=O)(=O)N3CCCCC3)cc2NC(=O)c2ccc(F)cc2F)CC1`, the result in [1], in assay [2], in [3], in assay [4], in [5] and in assay [6] was inactive. The outcome in [7], in assay [8], in assay [9], in [10], in assay [11] and in assay [12] was inactive. The outcome in assay [13], in assay [14], in assay [16] and in assay [17] was inactive. Further, the potentiation in [15] is 14.3% (active).

As to `CN1CCCN(Cc2cccc3ccccc23)CC1`, the result in [1], in [2], in assay [4], in assay [5], in assay [6] and in assay [7] was inactive. The outcome in assay [8], in assay [9], in [10], in assay [11], in [12] and in assay [13] was inactive. Also, the result in [14], in assay [16] and in [17] was inactive. The values for the potentiation in assay [3] and in assay [15] were 34% (active) and 28.3% (active), respectively.

Consider `CCN1CCN(Cc2nc3c(c(=O)[nH]c(=O)n3C)n2Cc2ccccc2Cl)CC1`, for which the result in assay [1], in [2], in [3], in [5], in assay [6] and in assay [7] was inactive. Further, the result in [8], in assay [9], in assay [10], in assay [11], in [12] and in [13] was inactive. For the same compound, the result in [14], in [16] and in [17] was inactive. Further, the results for the potentiation in assay [4] and in assay [15] were 12% (active) and 19% (active), respectively.

For the compound `CCN(CC)CCNc1ccc(Cl)cc1[N+](=O)[O-]`, the result in assay [1], in assay [2], in assay [4], in [5], in [6] and in [7] was inactive. Moreover, the result in assay [8], in assay [9], in assay [10], in assay [11], in [12] and in assay [13] was inactive. Besides, the result in assay [14], in assay [16] and in [17] was inactive. Further, the potentiation in [3] is 31% (active); in assay [15], 17.9% (active).

Take `CC(=O)Oc1c(C)cc(O)c2ccccc12`: the result in [1], in [2], in [3], in [4], in [5] and in assay [6] was inactive. Besides, the result in assay [7], in assay [8], in assay [9], in [10], in assay [11] and in assay [12] was inactive. In addition, the result in assay [13], in assay [14], in assay [15], in assay [16] and in [17] was inactive.

Consider `CCc1ccc(OCC(=O)NC2CCCCC2)c(Br)c1`, for which the outcome in [1], in assay [2], in assay [3], in assay [5], in [6] and in assay [7] was inactive. Moreover, the outcome in assay [8], in [9], in assay [10], in [11], in assay [12] and in assay [13] was inactive. The result in [14], in assay [16] and in [17] was inactive. Moreover, the potentiation in assay [4] was 46% (active); in assay [15], 135% (active).

As to `CCN(CC)CCSc1nnc2c3ccccc3n(Cc3ccccc3)c2n1`, the outcome in assay [1], in [2], in [3], in [4], in [5] and in [6] was inactive. The result in [7], in assay [8], in assay [9], in assay [10], in assay [11] and in [12] was inactive. The result in assay [13], in assay [14], in assay [15], in [16] and in assay [17] was inactive.

The term inhibition denotes the change of the read-out against control, counted positive when it falls. `CCN(CC)CCN(Cc1cc2ccc(C)cc2[nH]c1=O)C(=S)Nc1ccccc1C(=O)OC`: the result in [1], in assay [2], in assay [3], in [4], in assay [6] and in [7] was inactive. Further, the result in assay [8], in assay [9], in assay [10], in assay [11], in assay [12] and in [13] was inactive. Besides, the outcome in [14], in assay [15], in [16] and in assay [17] was inactive. Moreover, the inhibition in [5] was 85% (active).
